According to PubChem BioAssay:
Calls of active or inactive are those of the source. No rule for the calls is given here.

Target: Pantothenate synthetase (Mycobacterium tuberculosis (strain ATCC 25618 / H37Rv)) (UniProt P9WIL5)
Experiment: Coupled enzyme confirmation of inhibitors against recombinant Mtb PanC (AID 375);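 also: 0% = full reaction with vehicle and 100% = no enzyme background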
Conditions: coupled enzyme assay; at 10 µM, active compounds read high

Sequence of Pantothenate synthetase (Mycobacterium tuberculosis (strain ATCC 25618 / H37Rv)) (P9WIL5 whole entry, looked up): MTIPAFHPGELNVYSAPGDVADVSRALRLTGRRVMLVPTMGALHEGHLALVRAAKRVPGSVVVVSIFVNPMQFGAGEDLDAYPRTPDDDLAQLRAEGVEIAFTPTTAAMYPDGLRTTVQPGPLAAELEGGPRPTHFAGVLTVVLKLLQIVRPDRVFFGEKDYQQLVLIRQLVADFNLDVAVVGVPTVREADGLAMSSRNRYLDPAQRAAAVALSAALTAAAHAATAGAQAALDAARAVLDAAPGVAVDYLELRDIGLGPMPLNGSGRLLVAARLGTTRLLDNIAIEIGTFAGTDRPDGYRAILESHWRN

SMILES	inhibition
Cc1n[nH]c(C)c1N1C(=O)c2cccc3cc(Br)cc(c23)C1=O	6% (inactive)
O=C(OCn1nnc2ccccc2c1=O)C1CCN(S(=O)(=O)c2cccs2)CC1	0% (inactive)
Cc1noc(/C=C/N(C)C)c1S(=O)(=O)N1CCc2ccccc21	0% (inactive)
CCSc1nnc(NC(=O)c2ccc(C)o2)s1	9% (inactive)
CCOC(=O)c1ccccc1NC(=O)c1cccnc1	0% (inactive)
Cc1cccc(C)c1NC(=O)c1cc(S(=O)(=O)N2CCOCC2)ccc1F	0% (inactive)
CC1Cn2c(nnc2-c2ccc(F)cc2)S1 (stereo not given)	6% (inactive)
COc1ccc(N2C(=O)CCC(C(=O)N3CCCCC3)C2c2ccc(OC)c(OC)c2)cc1 (stereo not given)	6% (inactive)
CC(=O)c1cc2c(=O)c3cc(C)ccc3oc2nc1C	0% (inactive)
O=C(NCc1n[nH]c(=S)n1-c1ccc(F)cc1)c1ccco1	0% (inactive)
C=CCn1c(SCc2cc(=O)n3ccsc3n2)nnc1C1CCCCC1	0% (inactive)
Cn1c(=O)[nH]c(=O)c2[nH]c(NCCCN3CCOCC3)nc21	0% (inactive)
CNc1nnc(-c2cccc(N(C)C)c2)s1	0% (inactive)
CCOc1ccc(NC(=O)Cn2nnc(-c3ccccc3F)n2)cc1	2% (inactive)
Cc1ccc(SC(C)c2nc(-c3ccccc3)no2)cc1 (stereo not given)	0% (inactive)
CCCCCCc1ccc(-c2ncc(N)cn2)cc1	0% (inactive)
CC(C)[C@H](NC(=O)OC(C)(C)C)c1nnc(S(=O)(=O)Cc2c(F)cccc2Cl)o1	0% (inactive)
c1ccc(CNc2ccc3c(c2)ncn3C2CCCCC2)nc1	0% (inactive)
Cn1c(=O)cc(OCC(=O)NCCCN2CCN(c3cccc(Cl)c3)CC2)c2ccccc21	0% (inactive)
CCCn1c(=NC(C)=O)c(C#N)cc2c(=O)n3cccc(C)c3nc21	0% (inactive)

SMILES	inhibition
COc1ccc(-c2cc3nc4n(c(=O)c3s2)CCC4)cc1	8% (inactive)
c1ccc(OCc2nc3ccccc3[nH]2)cc1	0% (inactive)
Cc1cc(C(=O)COc2cccc3cccnc23)c(C)n1C	0% (inactive)
Cn1c(=O)[nH]c(=O)c2c1ncn2CCN1CCOCC1	0% (inactive)
COC(=O)C1CCN(C(=O)NC(C)(C)C)CC1	6% (inactive)
c1ccc(C(Cc2nc(-c3ccccn3)no2)c2ccccc2)cc1	0% (inactive)
CCCOc1ccc2nc(NC(=O)OC)[nH]c2c1	0% (inactive)
COCCN1C=C(C(=O)OC)C(c2cc3c(cc2Br)OCO3)C(C(=O)OC)=C1	0% (inactive)
Cc1ccc(NC(=O)CSc2nnc(CSc3nc(C)cc(C)n3)n2Cc2ccco2)c(C)c1	0% (inactive)
O=C(Cn1nnc(-c2cccc(C(F)(F)F)c2)n1)NC(=O)NCc1ccco1	0% (inactive)
CCOC(=O)CSC1=C(C#N)C(c2ccc(C)cc2)C(C(=O)OC)C(=O)N1 (stereo not given)	0% (inactive)
N#Cc1c(NC(=O)COC(=O)C2CC3C=CC2C3)oc(-c2ccccc2)c1-c1ccccc1 (stereo not given)	1% (inactive)
N#Cc1c(N)n(CCOC(=O)c2cccc(Br)c2)c2nc3ccccc3nc12	3% (inactive)
O=C(COC(=O)CCc1c[nH]c2ccccc12)NC1CCS(=O)(=O)C1 (stereo not given)	3% (inactive)
COC(=O)c1c(NC(=O)CSc2nnc(-c3cccnc3)n2Cc2ccco2)sc(C)c1C	0% (inactive)
Cc1nc2ccc(NC(=O)N3CCOCC3)cc2s1	4% (inactive)
CCOC(=O)C1CCN(Cc2ccc(OC)c(C)c2OC)CC1	0% (inactive)
O=C(C(c1ccccc1)c1ccccc1)N1CCN(Cc2ccccn2)CC1	0% (inactive)
CC1CCN(S(=O)(=O)c2ccc3[nH]c(=O)cc(C(=O)O)c3c2)CC1	0% (inactive)
CCCCC(CC)C(=O)Nc1ccc(Cl)cn1 (stereo not given)	8% (inactive)
